Source: PubChem BioAssay (NCATS)
Inconclusive results are not listed. Entries that show only a call come without a potency. Active and inactive are the calls of the source. Calls follow the shape of the dose curve; as a rule, active = well fitted inhibition curve with a large enough effect; inconclusive = small, poorly fitted or top-dose-only effect; inactive = flat fitted curve, though single readings scatter.
Potency is read from the fitted curve at half-maximal effect.

The compounds below were run on NIH3T3 (assay: qHTS assay to identify novel small-molecules to repurpose for Merkel cell carcinoma treatment (AID 1296009; also: nearly all actives have a fitted effect of over 60% in size)). Conditions: MCC and control cell lines, CellTiter-Glo viability, 72 h; at 44.8 µM (top of the series) unless noted.
How it was run: (§1)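 CellTiter-Glo luminescence after 72 hr compound exposure at 37 degree celsius gave cell viability. Libraries NPC and MIPE were run as 8- and 11-point dose responses; RLUs normalized to DMSO (negative) and no-cell (cytotoxicity) controls.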
For N=C(N)N, the outcome was “inactive”.
In the case of O=C(O)Cc1ccc2c(c1)C(=O)c1ccccc1CO2, the outcome is reported as “inactive”.
With CO[C@@]1(NC(=O)Cc2cccs2)C(=O)N2C(C(=O)O)=C(COC(N)=O)CS[C@@H]21 the outcome was “inactive”.
In the case of Nc1ccc(O)c(C(=O)O)c1, the outcome is reported as “inactive”.
With COc1cc(NC(C)CCCN)c2ncccc2c1 (stereo unspecified) the outcome was “inactive”.
In the case of CCCC(=O)OC[C@@H](OC(=O)CCC)[C@@H](OC(=O)CCC)[C@H](Cn1c2nc(=O)[nH]c(=O)c-2nc2cc(C)c(C)cc21)OC(=O)CCC, the outcome is reported as “inactive”.
CC(=O)c1ccc(OCC(=O)N2CCCCC2)cc1 was tested, and the outcome was “inactive”.
With CCOc1ccc2nc(S(N)(=O)=O)sc2c1 the outcome was “inactive”.
For CN(C)CCn1nnnc1SCC1=C(C(=O)O)N2C(=O)[C@@H](NC(=O)Cc3csc(N)n3)[C@H]2SC1, the outcome was “inactive”.
With CCCCCCCCCCCCCCCC(=O)OC(C)C the outcome was “inactive”.
In the case of Nc1ccc(C(=O)O)c(O)c1, the outcome is reported as “inactive”.

What follows are compounds tested on UISO in the same assay as above. Conditions: MCC and control cell lines, CellTiter-Glo viability, 72 h; series mostly up to 46 µM.
How it was run: as §1
With CC(C)(C)c1nnc(NS(=O)(=O)c2ccc(N)cc2)s1 the Potency was “inactive”.
N=C(N)N was tested, and the Potency was “inactive”.
Cc1ccc(C(=O)c2ccc(CC(=O)O)n2C)cc1 was tested, and the Potency was “inactive”.
In the case of CCCCCCCC/C=C/C(=O)O, the Potency is reported as “inactive”.
In the case of O=C(/C=C/c1ccccc1)NCCO, the Potency is reported as “inactive”.
With COc1cc2c3cc1Oc1cc(ccc1O)C[C@@H]1c4c(cc(OC)c(O)c4Oc4ccc(cc4)C[C@@H]3N(C)CC2)CC[N+]1(C)C the Potency was “inactive”.
With O=C(O)Cc1ccc2c(c1)C(=O)c1ccccc1CO2 the Potency was “inactive”.
For O=C(Nc1ccc(C(=O)O)c(O)c1)c1ccccc1, the Potency was “inactive”.
For CO[C@@]1(NC(=O)Cc2cccs2)C(=O)N2C(C(=O)O)=C(COC(N)=O)CS[C@@H]21, the Potency was “inactive”.
In the case of Nc1ccc(O)c(C(=O)O)c1, the Potency is reported as “inactive”.
C=CCCCCCCCCC(=O)O was tested, and the Potency was “inactive”.
With Nc1c(CC(=O)O)cccc1C(=O)c1ccc(Br)cc1 the Potency was “inactive”.
In the case of O=C(OCc1ccccc1)c1ccccc1, the Potency is reported as “inactive”.
With CCCCCCCCCCCCOCCO the Potency was “inactive”.
With CN(C)[C@@H]1C(=O)C(C(=O)NCN2CCCC2)=C(O)[C@@]2(O)C(=O)C3=C(O)c4c(O)cccc4[C@@](C)(O)C3C[C@@H]12 (stereo partly specified) the Potency was “inactive”.
O=C(O)Cc1ccc(-c2ccccc2)cc1 was tested, and the Potency was “inactive”.
Cc1c(Nc2ncccc2C(=O)O)cccc1C(F)(F)F was tested, and the Potency was “inactive”.
In the case of CC(C(=O)O)c1ccc2c(c1)[nH]c1ccc(Cl)cc12 (stereo unspecified), the Potency is reported as “inactive”.
With CCCOC(=O)c1ccc(O)cc1 the Potency was “inactive”.
CCCCCCCCCCCC(=O)[O][Sn]([CH2]CCC)([CH2]CCC)[O]C(=O)CCCCCCCCCCC was tested, and the Potency was “inactive”.
O=C(O)/C=C\C(=O)O was tested, and the Potency was “inactive”.
CCOC(=O)c1ccccc1O was tested, and the Potency was “inactive”.
In the case of Cc1c(N)c(=O)n(-c2ccccc2)n1C, the Potency is reported as “inactive”.
C[N+]1(C)[C@@H]2CC(OC(=O)[C@H](CO)c3ccccc3)C[C@H]1[C@@H]1O[C@@H]12 (stereo partly specified) was tested, and the Potency was “inactive”.
c1ccc2sc(SSc3nc4ccccc4s3)nc2c1 was tested, and the Potency was “inactive”.
For COc1cc(NC(C)CCCN)c2ncccc2c1 (stereo unspecified), the Potency was 3.35 µM (active).
For CC(=O)c1ccc(OCC(=O)N2CCCCC2)cc1, the Potency was “inactive”.
For CN(C)CCn1nnnc1SCC1=C(C(=O)O)N2C(=O)[C@@H](NC(=O)Cc3csc(N)n3)[C@H]2SC1, the Potency was “inactive”.
For CCCCCCCCCCCCCCCC(=O)OC(C)C, the Potency was “inactive”.
CCCCCCCCCCCCCCCCCC(=O)O was tested, and the Potency was “inactive”.
In the case of CNC(=O)c1c(I)c(NC(=O)CCCCC(=O)Nc2c(I)c(C(=O)O)c(I)c(C(=O)NC)c2I)c(I)c(C(=O)O)c1I, the Potency is reported as “inactive”.
In the case of CCC1C(=O)OCC1Cc1cncn1C (stereo unspecified), the Potency is reported as “inactive”.
Nc1ccc(C(=O)O)c(O)c1 was tested, and the Potency was “inactive”.
For [O-][n+]1ccccc1SSc1cccc[n+]1[O-], the Potency was 0.092 µM (active).

These compounds were tested on WaGa in the same assay as above. Conditions: MCC and control cell lines, CellTiter-Glo viability, 72 h; series mostly up to 46 µM.
How it was run: as §1
In the case of CC(C)(C)c1nnc(NS(=O)(=O)c2ccc(N)cc2)s1, the Potency is reported as “inactive”.
In the case of N=C(N)N, the Potency is reported as “inactive”.
In the case of Cc1ccc(C(=O)c2ccc(CC(=O)O)n2C)cc1, the Potency is reported as “inactive”.
With CCCCCCCC/C=C/C(=O)O the Potency was “inactive”.
In the case of O=C(/C=C/c1ccccc1)NCCO, the Potency is reported as “inactive”.
With COc1cc2c3cc1Oc1cc(ccc1O)C[C@@H]1c4c(cc(OC)c(O)c4Oc4ccc(cc4)C[C@@H]3N(C)CC2)CC[N+]1(C)C the Potency was “inactive”.
With O=C(O)Cc1ccc2c(c1)C(=O)c1ccccc1CO2 the Potency was “inactive”.
In the case of O=C(Nc1ccc(C(=O)O)c(O)c1)c1ccccc1, the Potency is reported as “inactive”.
For CO[C@@]1(NC(=O)Cc2cccs2)C(=O)N2C(C(=O)O)=C(COC(N)=O)CS[C@@H]21, the Potency was “inactive”.
Nc1ccc(O)c(C(=O)O)c1 was tested, and the Potency was “inactive”.
With C=CCCCCCCCCC(=O)O the Potency was “inactive”.
With Nc1c(CC(=O)O)cccc1C(=O)c1ccc(Br)cc1 the Potency was “inactive”.
In the case of O=C(OCc1ccccc1)c1ccccc1, the Potency is reported as “inactive”.
In the case of CCCCCCCCCCCCOCCO, the Potency is reported as “inactive”.
With CN(C)[C@@H]1C(=O)C(C(=O)NCN2CCCC2)=C(O)[C@@]2(O)C(=O)C3=C(O)c4c(O)cccc4[C@@](C)(O)C3C[C@@H]12 (stereo partly specified) the Potency was “inactive”.
With O=C(O)Cc1ccc(-c2ccccc2)cc1 the Potency was “inactive”.
In the case of Cc1c(Nc2ncccc2C(=O)O)cccc1C(F)(F)F, the Potency is reported as “inactive”.
For CC(C(=O)O)c1ccc2c(c1)[nH]c1ccc(Cl)cc12 (stereo unspecified), the Potency was “inactive”.
CCCOC(=O)c1ccc(O)cc1 was tested, and the Potency was “inactive”.
In the case of CCCCCCCCCCCC(=O)[O][Sn]([CH2]CCC)([CH2]CCC)[O]C(=O)CCCCCCCCCCC, the Potency is reported as “inactive”.
For O=C(O)/C=C\C(=O)O, the Potency was “inactive”.
CCOC(=O)c1ccccc1O was tested, and the Potency was “inactive”.
With Cc1c(N)c(=O)n(-c2ccccc2)n1C the Potency was “inactive”.
C[N+]1(C)[C@@H]2CC(OC(=O)[C@H](CO)c3ccccc3)C[C@H]1[C@@H]1O[C@@H]12 (stereo partly specified) was tested, and the Potency was “inactive”.
In the case of c1ccc2sc(SSc3nc4ccccc4s3)nc2c1, the Potency is reported as “inactive”.
COc1cc(NC(C)CCCN)c2ncccc2c1 (stereo unspecified) was tested, and the Potency was 3.76 µM (active).
With CCCC(=O)OC[C@@H](OC(=O)CCC)[C@@H](OC(=O)CCC)[C@H](Cn1c2nc(=O)[nH]c(=O)c-2nc2cc(C)c(C)cc21)OC(=O)CCC the Potency was 4.22 µM (active).
CC(=O)c1ccc(OCC(=O)N2CCCCC2)cc1 was tested, and the Potency was “inactive”.
In the case of CCOc1ccc2nc(S(N)(=O)=O)sc2c1, the Potency is reported as “inactive”.
CN(C)CCn1nnnc1SCC1=C(C(=O)O)N2C(=O)[C@@H](NC(=O)Cc3csc(N)n3)[C@H]2SC1 was tested, and the Potency was “inactive”.
With CCCCCCCCCCCCCCCC(=O)OC(C)C the Potency was “inactive”.
In the case of CCCCCCCCCCCCCCCCCC(=O)O, the Potency is reported as “inactive”.
With CNC(=O)c1c(I)c(NC(=O)CCCCC(=O)Nc2c(I)c(C(=O)O)c(I)c(C(=O)NC)c2I)c(I)c(C(=O)O)c1I the Potency was “inactive”.
For CCC1C(=O)OCC1Cc1cncn1C (stereo unspecified), the Potency was “inactive”.
For Nc1ccc(C(=O)O)c(O)c1, the Potency was “inactive”.
For [O-][n+]1ccccc1SSc1cccc[n+]1[O-], the Potency was 0.517 µM (active).
